# From PubChem BioAssay (NCI)
# About 83,000 compounds went through this panel and 20% of them were active in at least one assay; those are over-represented in the sample as a whole.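 Negative percent growth values reflect cell death: -40 means 40% of the cells present at the start died, and -100 means all died.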 Unmarked numbers belong to inactive results. Active and inactive are the calls of the source. Rule for the calls: active = growth percent below 10; inactive = the rest.
# Tests used:
# Test in all cases: NCI-60 one-dose screen, 48 h (100 = growth as untreated, 0 = no growth, -100 = all killed)
# Details in all cases: 10 µM unless noted
# DU-145 prostate = system: DU-145 prostate
# K-562 leukemia = system: K-562 leukemia
# MDA-MB-231 breast = system: MDA-MB-231 breast
# RXF 393 renal = system: RXF 393 renal
# SF-268 CNS = system: SF-268 CNS
# SF-295 CNS = system: SF-295 CNS
# SF-539 CNS = system: SF-539 CNS
# UACC-257 melanoma = system: UACC-257 melanoma
# M14 melanoma = system: M14 melanoma
# MALME-3M melanoma = system: MALME-3M melanoma
SMILES,growth (DU-145 prostate),growth (K-562 leukemia),growth (MDA-MB-231 breast),growth (RXF 393 renal),growth (SF-268 CNS),growth (SF-295 CNS),growth (SF-539 CNS),growth (UACC-257 melanoma) [%],growth (M14 melanoma),growth (MALME-3M melanoma)
COc1ccc2sc(-n3nc4nc5n(c(=O)c4c3N)-c3ccccc3Sc3ccccc3-5)nc2c1,99.7%,47.9%,47.5%,93.8%,86.8%,65.8%,104%,89.6,77.1%,
COc1ccc2oc(=O)cc(CN3C(=O)S/C(=C\c4ccc(Cl)cc4)C3=O)c2c1,96.5%,64.1%,108%,116%,92.2%,92%,99.6%,103,96.2%,
COc1ccc(CN2C(=O)/C(=C\C(=O)c3ccc(OCCN4CCCCC4)cc3)c3ccccc32)cc1,66%,2.32% (active),84.8%,61.7%,82.7%,91.5%,86.4%,99,72.1%,
C[C@@H](c1ccc2c(c1)[nH]c1ccc(Cl)cc12)c1nc2ccc(Cl)cc2[nH]1,90.7%,52.6%,60.1%,101%,80.9%,99.4%,85.7%,98,100%,
CCOC(=O)NNc1[nH]c(-c2ccc(OC)cc2)cc1C#N,108%,68.9%,89.8%,96%,103%,111%,94.3%,92.5,,
Cc1cc(CSc2ccc(Cl)cc2)ccc1N,88.5%,99.6%,61.9%,105%,70%,101%,62.9%,108,101%,
COc1ccc(/C=C(/C(=O)N2CCN(c3ccc(C)cc3)CC2)c2cc(OC)c(OC)c(OC)c2)cc1N,5.56% (active),11.2%,33.6%,55.2%,25.6%,15.4%,-4.4% (active),73.8,3.96% (active),
C[C@@H](c1ccc2c(c1)[nH]c1ccc(Cl)cc12)c1nc2ccccc2[nH]1,103%,82%,88.1%,105%,87.3%,93.5%,98.7%,106,111%,
COc1ccc(Cn2cc3c(c2-c2ccc(O)cc2)CCc2cnoc2-3)cc1,20.2%,12%,18%,6.55% (active),45.5%,-24.6% (active),-16.2% (active),70.8,9.96% (active),
CCCCN(CCC)CCCCCCCCCCN1CCCc2ccccc21,77.1%,17.5%,,109%,75.7%,83.6%,101%,106,88.6%,74.3%
CCCCCN1CCN(C(CC(=O)c2ccccc2)C(=O)c2ccccc2)CC1 (configuration not stated),69.1%,11.2%,,111%,91.5%,105%,110%,107,97.6%,50.4%
Nc1cc(N)c2nc(NCCc3ccc(Cl)c(Cl)c3)cnc2c1,101%,-23.1% (active),-23.5% (active),51.1%,30.8%,89.4%,89.6%,90.4,,
NCCCOc1cc2ccccc2cc1C(=O)Nc1ccc(Cl)cc1OC(=O)c1cc2ccccc2cc1OCCCN,-97% (active),-37.5% (active),,-86.4% (active),-80.5% (active),-76.2% (active),-89.6% (active),,-86.7% (active),-70.7% (active)
O=C1c2cc([N+](=O)[O-])ccc2-c2cc(Cl)c(NC(=O)C(F)(F)F)cc21,112%,88.6%,109%,87.5%,107%,111%,95.4%,128,110%,
N#Cc1ccc(NC2c3ccccc3CC2O)cc1 (configuration not stated),110%,90.4%,114%,89.6%,115%,114%,102%,125,106%,
